# In PubChem BioAssay (EPA / NIEHS):
# Records with an inconclusive call do not appear. Activity calls are given as the source filed them. Rule for the calls: active = hit-call score of the fitted dose curve at least 0.9, where 1 is the maximum; inconclusive = response in the unintended direction; inactive = score below 0.9.
# Legend:
# [1] = ATG_XTT_Cytotoxicity_XSP1: Cytotoxicity Assessment in the Attagene TRANS-FACTORIAL Multi-Species (XSP1) HepG2 Assay (AID 2283810)
# Procedure, shortened: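 XTT viability readout taken at 24 hours post-dosing in HepG2 liver cells co-treated with 3 nM 6-alpha-fluorotestosterone. Signal loss relative to DMSO controls reflects cytotoxicity.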
# [2] = ATG_M_06_XSP2: Attagene TRANS-FACTORIAL Multi-Species (XSP2) HepG2 Assay for M06 Transcription Factor (Internal Marker) (AID 2283811);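 note: hits are increases in signal above the DMSO baseline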
# Procedure, shortened: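 HepG2 cells transiently transfected with GAL4-UAS multi-reporter constructs, dosed 24 h with 3 nM 6-alpha-fluorotestosterone plus 1.5 nM norgestrel present to stimulate androgen receptor. Reporter mRNA quantified by RT-PCR, 6-FAM labelling, HpaI digestion and capillary electrophoresis; gain-of-signal fitted versus DMSO baseline.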
# [3] = tested on: turtle Estrogen Receptor (ERa), gene 101933533; assay: ATG_trERa_XSP2: Attagene TRANS-FACTORIAL Multi-Species (XSP2) HepG2 Assay for turtle Estrogen Receptor (ERa) (AID 2283812);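 note: human HepG2 liver cells transiently expressing turtle ERa-Gal4 chimeric receptor; actives raise reporter signal above DMSO so AC50 reflects agonist activity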
# Procedure, shortened: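 HepG2 cells transiently transfected with GAL4-UAS reporter units expressing turtle ERa-Gal4 chimera. Reporter mRNA measured after 24 h dosing by RT-PCR, fluorescent labelling and capillary electrophoresis; gain of signal fitted versus DMSO.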
# [4] = target: Estrogen receptor beta (Homo sapiens) (UniProt Q92731); assay: ATG_hERb_XSP2: Attagene TRANS-FACTORIAL Multi-Species (XSP2) HepG2 Assay for human Estrogen Receptor (ERb) (AID 2283813);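 note: actives raise reporter mRNA above DMSO so AC50 reflects agonist induction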
# Estrogen receptor beta (Homo sapiens), sequence (Q92731 whole entry, looked up, the tested form may be a part): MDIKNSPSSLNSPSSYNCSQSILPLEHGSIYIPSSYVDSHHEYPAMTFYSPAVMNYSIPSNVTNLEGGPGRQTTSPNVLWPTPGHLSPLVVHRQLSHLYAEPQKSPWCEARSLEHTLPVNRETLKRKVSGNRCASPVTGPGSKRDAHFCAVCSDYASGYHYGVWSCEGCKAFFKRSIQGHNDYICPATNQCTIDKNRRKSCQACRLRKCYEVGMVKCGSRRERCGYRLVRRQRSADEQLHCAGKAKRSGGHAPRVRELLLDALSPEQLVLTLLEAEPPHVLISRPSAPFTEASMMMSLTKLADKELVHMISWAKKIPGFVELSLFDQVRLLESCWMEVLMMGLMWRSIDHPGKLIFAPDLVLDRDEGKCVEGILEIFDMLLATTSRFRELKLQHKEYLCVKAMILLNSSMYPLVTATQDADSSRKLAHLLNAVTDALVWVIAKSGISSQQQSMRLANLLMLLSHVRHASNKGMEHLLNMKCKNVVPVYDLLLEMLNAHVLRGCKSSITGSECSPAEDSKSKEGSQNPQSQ
# Procedure, shortened: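 HepG2 cells transiently transfected with GAL4-UAS reporter units and chimeric human ERb-Gal4, 24 h exposure. Reporter mRNA quantified by RT-PCR with FAM labelling, HpaI digestion and capillary electrophoresis; gain of signal versus DMSO.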
# [5] = target: GAL4 Transcription Factor (Internal Marker), GAL4 (gene 855828) (UniProt P04386); assay: ATG_GAL4_XSP2: Attagene TRANS-FACTORIAL Multi-Species (XSP2) HepG2 Assay for GAL4 Transcription Factor (Internal Marker) (AID 2283814);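 note: GAL4 reporter mRNA background control in MRTU transfected cells not a receptor target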
# GAL4 Transcription Factor (Internal Marker), GAL4 (gene 855828), sequence (P04386 whole entry, looked up, the tested form may be a part): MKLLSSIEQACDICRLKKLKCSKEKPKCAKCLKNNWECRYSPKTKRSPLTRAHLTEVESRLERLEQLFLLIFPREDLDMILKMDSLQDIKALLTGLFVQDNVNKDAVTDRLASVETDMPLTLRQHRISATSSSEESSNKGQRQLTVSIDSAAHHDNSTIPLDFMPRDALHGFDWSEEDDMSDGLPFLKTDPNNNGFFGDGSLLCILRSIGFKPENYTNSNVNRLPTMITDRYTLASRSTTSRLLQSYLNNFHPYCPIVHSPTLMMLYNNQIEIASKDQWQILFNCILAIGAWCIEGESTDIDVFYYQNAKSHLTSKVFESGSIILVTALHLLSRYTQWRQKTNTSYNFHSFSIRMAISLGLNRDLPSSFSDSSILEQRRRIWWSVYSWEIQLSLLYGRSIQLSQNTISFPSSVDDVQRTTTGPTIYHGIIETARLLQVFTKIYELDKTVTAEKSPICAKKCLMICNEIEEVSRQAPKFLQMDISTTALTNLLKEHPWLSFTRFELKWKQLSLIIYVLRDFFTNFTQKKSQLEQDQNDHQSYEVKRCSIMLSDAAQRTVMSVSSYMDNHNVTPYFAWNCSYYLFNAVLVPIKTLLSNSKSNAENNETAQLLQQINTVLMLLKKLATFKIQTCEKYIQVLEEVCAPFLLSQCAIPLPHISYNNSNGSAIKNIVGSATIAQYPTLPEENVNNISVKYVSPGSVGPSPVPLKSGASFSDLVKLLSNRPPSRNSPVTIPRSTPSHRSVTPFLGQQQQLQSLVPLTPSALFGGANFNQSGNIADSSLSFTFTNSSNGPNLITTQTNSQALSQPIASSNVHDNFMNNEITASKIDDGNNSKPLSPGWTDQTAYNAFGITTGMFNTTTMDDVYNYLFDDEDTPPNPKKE
# Procedure, shortened: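 HepG2 cells transiently transfected with GAL4-UAS reporter units, stimulated with 3 nM 6-alpha-fluorotestosterone plus 1.5 nM norgestrel, dosed 24 h. Reporter mRNA by RT-PCR/capillary electrophoresis; gain-of-signal fit versus DMSO, background control.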
# [6] = target: zebrafish Estrogen Receptor (ER1), esr1 (gene 259252) (UniProt P57717); assay: ATG_zfER1_XSP2: Attagene TRANS-FACTORIAL Multi-Species (XSP2) HepG2 Assay for zebrafish Estrogen Receptor (ER1) (AID 2283816)
# zebrafish Estrogen Receptor (ER1), esr1 (gene 259252), sequence (P57717 whole entry, looked up, the tested form may be a part): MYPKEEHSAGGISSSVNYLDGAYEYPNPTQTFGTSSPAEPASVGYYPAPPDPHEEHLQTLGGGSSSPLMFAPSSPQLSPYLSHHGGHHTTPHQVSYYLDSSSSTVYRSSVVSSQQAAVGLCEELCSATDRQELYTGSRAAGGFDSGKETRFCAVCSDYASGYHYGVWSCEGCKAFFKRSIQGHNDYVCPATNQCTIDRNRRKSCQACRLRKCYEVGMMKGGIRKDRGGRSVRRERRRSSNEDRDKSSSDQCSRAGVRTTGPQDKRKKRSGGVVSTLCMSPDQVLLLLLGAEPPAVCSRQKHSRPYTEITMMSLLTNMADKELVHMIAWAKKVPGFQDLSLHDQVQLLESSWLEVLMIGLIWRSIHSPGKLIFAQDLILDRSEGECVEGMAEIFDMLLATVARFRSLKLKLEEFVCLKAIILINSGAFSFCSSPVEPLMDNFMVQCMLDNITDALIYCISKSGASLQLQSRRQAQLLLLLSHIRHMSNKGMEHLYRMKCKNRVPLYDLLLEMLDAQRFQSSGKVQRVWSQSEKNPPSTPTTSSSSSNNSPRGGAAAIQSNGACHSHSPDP
# Procedure, shortened: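 HepG2 cells transiently transfected with a GAL4-UAS reporter and a chimeric zebrafish ER1-Gal4 construct, dosed 24 h. Reporter mRNA quantified by RT-PCR, labelling, HpaI digestion and capillary electrophoresis, relative to DMSO.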
# [7] = tested on: zebrafish Estrogen Receptor (ER2a), gene 317734; assay: ATG_zfER2a_XSP2: Attagene TRANS-FACTORIAL Multi-Species (XSP2) HepG2 Assay for zebrafish Estrogen Receptor (ER2a) (AID 2283818);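 note: hits raise reporter mRNA so AC50 reflects activation of zebrafish ER2a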
# Procedure, shortened: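 HepG2 cells transiently transfected with GAL4-UAS reporter units and chimeric zebrafish ER2a-Gal4, exposed 24 h; medium contains 3 nM 6-alpha-fluorotestosterone and 1.5 nM norgestrel. Reporter mRNA quantified by RT-PCR, HpaI digestion, capillary electrophoresis; gain versus DMSO.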
# [8] = tested on: frog Estrogen Receptor (ER), gene 398734; assay: ATG_frER1_XSP2: Attagene TRANS-FACTORIAL Multi-Species (XSP2) HepG2 Assay for frog Estrogen Receptor (ER) (AID 2283821);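 note: hits raise reporter mRNA above DMSO baseline so potency means agonist or activator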
# Procedure, shortened: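 HepG2, transient MRTU transfection, chimeric NR-GAL4/UAS reporters; 24 h compound exposure, 24-well. Readout: reporter mRNA via RT-PCR + capillary electrophoresis, fluorescence. Positive fit vs DMSO baseline.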
# [9] = tested on: zebrafish Estrogen Receptor (ER2b), gene 317733; assay: ATG_zfER2b_XSP2: Attagene TRANS-FACTORIAL Multi-Species (XSP2) HepG2 Assay for zebrafish Estrogen Receptor (ER2b) (AID 2283823);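 note: fitted upward as reporter gain over DMSO so potency reflects activation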
# Procedure, shortened: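 HepG2 human liver cells transiently transfected with multiplexed GAL4-UAS reporter units expressing chimeric NR-Gal4 proteins; compounds dosed for 24 h. Reporter mRNA quantified by RT-PCR, 6-FAM labelling and capillary electrophoresis; gain-of-signal fitted against DMSO baseline.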
# [10] = ATG_M_32_XSP2: Attagene TRANS-FACTORIAL Multi-Species (XSP2) HepG2 Assay for M19 Transcription Factor (Internal Marker) (AID 2283826)
# Procedure, shortened: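 Read-out: reporter mRNA quantified by RT-PCR, FAM labeling, HpaI digestion and capillary electrophoresis, 24 h after dosing transfected HepG2 cells. Medium carried 3 nM 6-alpha-fluorotestosterone plus 1.5 nM norgestrel; gain of signal fitted against DMSO.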
# [11] = target: Estrogen receptor (Homo sapiens) (UniProt P03372); assay: ATG_hERa_XSP2: Attagene TRANS-FACTORIAL Multi-Species (XSP2) HepG2 Assay for human Estrogen Receptor (ERa) (AID 2283827)
# Estrogen receptor (Homo sapiens), sequence (P03372 whole entry, looked up, the tested form may be a part): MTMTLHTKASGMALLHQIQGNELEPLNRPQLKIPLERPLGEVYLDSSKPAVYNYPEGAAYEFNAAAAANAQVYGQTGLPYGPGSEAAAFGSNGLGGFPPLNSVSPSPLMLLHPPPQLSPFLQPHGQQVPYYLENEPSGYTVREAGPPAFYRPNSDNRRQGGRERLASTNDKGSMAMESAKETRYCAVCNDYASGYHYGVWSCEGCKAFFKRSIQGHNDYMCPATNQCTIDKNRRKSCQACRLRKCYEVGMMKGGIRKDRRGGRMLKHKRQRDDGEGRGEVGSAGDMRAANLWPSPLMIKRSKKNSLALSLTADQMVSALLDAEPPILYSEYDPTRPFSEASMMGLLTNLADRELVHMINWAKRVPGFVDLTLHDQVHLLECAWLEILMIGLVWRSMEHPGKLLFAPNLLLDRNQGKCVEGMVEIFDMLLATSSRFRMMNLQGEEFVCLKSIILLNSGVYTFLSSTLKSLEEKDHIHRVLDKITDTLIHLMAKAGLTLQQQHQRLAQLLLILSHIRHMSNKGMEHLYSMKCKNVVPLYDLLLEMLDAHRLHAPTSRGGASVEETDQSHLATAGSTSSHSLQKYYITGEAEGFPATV
# Procedure, shortened: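 HepG2 cells transiently transfected with multiplexed GAL4-UAS reporters driven by chimeric receptor-Gal4 proteins, dosed 24 h with 3 nM 6-alpha-fluorotestosterone and 1.5 nM norgestrel present. Reporter mRNA by RT-PCR and capillary electrophoresis; gain-of-signal fit versus DMSO.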
# [12] = target: Peroxisome proliferator-activated receptor gamma (Homo sapiens) (UniProt P37231); assay: ATG_hPPARg_XSP2: Attagene TRANS-FACTORIAL Multi-Species (XSP2) HepG2 Assay for human Peroxisome Proliferator-activated Receptor gamma (PPARg) (AID 2283829);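 note: actives raise reporter mRNA above DMSO so AC50 reflects PPARg activation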
# Peroxisome proliferator-activated receptor gamma (Homo sapiens), sequence (P37231 whole entry, looked up, the tested form may be a part): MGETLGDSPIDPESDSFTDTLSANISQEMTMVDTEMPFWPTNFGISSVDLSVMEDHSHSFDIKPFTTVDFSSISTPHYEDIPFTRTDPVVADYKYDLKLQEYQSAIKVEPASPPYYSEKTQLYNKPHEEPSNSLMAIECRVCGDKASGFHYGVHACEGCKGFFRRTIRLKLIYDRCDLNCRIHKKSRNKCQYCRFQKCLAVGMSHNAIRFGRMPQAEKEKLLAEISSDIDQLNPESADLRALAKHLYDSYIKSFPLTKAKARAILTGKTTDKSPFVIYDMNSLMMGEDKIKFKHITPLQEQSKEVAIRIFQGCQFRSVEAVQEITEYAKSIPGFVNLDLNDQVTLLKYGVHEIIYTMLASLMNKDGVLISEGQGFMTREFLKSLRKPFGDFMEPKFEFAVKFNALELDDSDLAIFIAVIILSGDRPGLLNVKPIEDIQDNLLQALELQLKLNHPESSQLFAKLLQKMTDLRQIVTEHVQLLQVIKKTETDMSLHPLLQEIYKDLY
# Procedure, shortened: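 Reporter transcripts were measured by RT-PCR, fluorescent labeling, HpaI digestion and capillary electrophoresis, relative to DMSO, 24 h post-dosing. Transiently transfected HepG2 expressed NR-Gal4 chimeras regulating GAL4-UAS reporters; medium contained 3 nM 6-alpha-fluorotestosterone plus 1.5 nM norgestrel.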
# [13] = target: mouse Peroxisome Proliferator-activated Receptor gamma (PPARg), Pparg (gene 19016) (UniProt P37238); assay: ATG_mPPARg_XSP2: Attagene TRANS-FACTORIAL Multi-Species (XSP2) HepG2 Assay for mouse Peroxisome Proliferator-activated Receptor gamma (PPARg) (AID 2283830);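 note: hits are gains in reporter mRNA above DMSO so AC50 marks activation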
# mouse Peroxisome Proliferator-activated Receptor gamma (PPARg), Pparg (gene 19016), sequence (P37238 whole entry, looked up, the tested form may be a part): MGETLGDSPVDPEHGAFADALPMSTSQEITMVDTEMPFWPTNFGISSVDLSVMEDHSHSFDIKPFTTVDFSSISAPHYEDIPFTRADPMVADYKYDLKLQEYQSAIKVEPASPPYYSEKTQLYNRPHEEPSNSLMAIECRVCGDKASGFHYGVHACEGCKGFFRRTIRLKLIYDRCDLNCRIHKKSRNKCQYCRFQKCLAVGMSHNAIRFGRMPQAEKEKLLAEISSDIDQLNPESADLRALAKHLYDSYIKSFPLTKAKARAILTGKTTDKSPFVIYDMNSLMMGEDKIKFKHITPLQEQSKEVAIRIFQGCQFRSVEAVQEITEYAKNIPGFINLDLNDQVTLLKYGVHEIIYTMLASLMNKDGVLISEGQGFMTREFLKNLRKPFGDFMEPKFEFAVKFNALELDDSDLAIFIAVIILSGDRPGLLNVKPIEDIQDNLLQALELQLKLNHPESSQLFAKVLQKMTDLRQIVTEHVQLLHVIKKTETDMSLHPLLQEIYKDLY
# Procedure, shortened: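 HepG2 cells transiently transfected with GAL4-UAS reporter units for chimeric NR-Gal4 proteins including mouse PPARg, exposed 24 h; medium contained 3 nM 6-alpha-fluorotestosterone and 1.5 nM norgestrel. Reporter mRNA quantified by RT-PCR, HpaI digestion and capillary electrophoresis, vs DMSO.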
# [14] = target: Nuclear receptor subfamily 1 group I member 2 (Mus musculus) (UniProt O54915); assay: ATG_mPXR_XSP2: Attagene TRANS-FACTORIAL Multi-Species (XSP1) HepG2 Assay for mouse Pregnane X Receptor (PXR) (AID 2283831)
# Nuclear receptor subfamily 1 group I member 2 (Mus musculus), sequence (O54915 whole entry, looked up, the tested form may be a part): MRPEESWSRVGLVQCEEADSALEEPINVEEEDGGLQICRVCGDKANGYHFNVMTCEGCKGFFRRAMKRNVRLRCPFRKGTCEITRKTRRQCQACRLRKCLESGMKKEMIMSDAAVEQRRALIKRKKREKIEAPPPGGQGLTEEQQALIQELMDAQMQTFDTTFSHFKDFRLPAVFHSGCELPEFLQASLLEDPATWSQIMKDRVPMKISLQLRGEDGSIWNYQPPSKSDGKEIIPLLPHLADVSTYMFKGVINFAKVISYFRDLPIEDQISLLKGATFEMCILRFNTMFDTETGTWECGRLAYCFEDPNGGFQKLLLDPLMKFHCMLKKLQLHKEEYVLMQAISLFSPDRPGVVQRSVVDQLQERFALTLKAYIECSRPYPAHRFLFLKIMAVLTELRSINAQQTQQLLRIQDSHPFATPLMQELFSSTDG
# Procedure, shortened: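 Reporter transcripts measured after 24 h dosing by RT-PCR with 6-FAM labelling, HpaI digestion and capillary electrophoresis. Transiently transfected HepG2 with NR-Gal4 chimeras; increase over DMSO baseline scored.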
# [15] = tested on: turtle Androgen Receptor (AR), gene 101947425; assay: ATG_trAR_XSP2: Attagene TRANS-FACTORIAL Multi-Species (XSP2) HepG2 Assay for turtle Androgen Receptor (AR) (AID 2283815);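 for AC50: potency for gain of reporter signal meaning activation above DMSO baseline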
# Procedure, shortened: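 HepG2 cells transiently transfected with GAL4-UAS reporter units for chimeric NR-Gal4 receptors; 24 h dosing in presence of 3 nM 6-alpha-fluorotestosterone and 1.5 nM norgestrel. Reporter mRNA by RT-PCR and capillary electrophoresis, gain of signal versus DMSO.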
# [16] = tested on: chicken Androgen Receptor (AR), gene 422165; assay: ATG_chAR_XSP2: Attagene TRANS-FACTORIAL Multi-Species (XSP2) HepG2 Assay for chicken Androgen Receptor (AR) (AID 2283819);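 note: hits raise reporter mRNA above DMSO so potency is for activation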
# Procedure, shortened: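 HepG2 cells transiently transfected with chicken AR–GAL4 chimeric reporter constructs, stimulated with 3 nM 6-alpha-fluorotestosterone plus 1.5 nM norgestrel, dosed 24 h. Reporter mRNA quantified by RT-PCR and capillary electrophoresis; gain of signal fitted versus DMSO.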
# [17] = tested on: frog Androgen Receptor (AR), gene 399456; assay: ATG_frAR_XSP2: Attagene TRANS-FACTORIAL Multi-Species (XSP2) HepG2 Assay for frog Androgen Receptor (AR) (AID 2283824);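 note: actives raise reporter signal above DMSO so AC50 reflects agonist-like induction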
# Procedure, shortened: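 HepG2 cells transiently transfected with GAL4-UAS reporter units and frog (Xenopus laevis) AR-Gal4 chimera; reporter mRNA measured 24 h after dosing by RT-PCR and capillary electrophoresis. Gain of signal fitted relative to DMSO baseline.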
# [18] = tested on: frog Estrogen Receptor (ER2), gene 100174814; assay: ATG_frER2_XSP2: Attagene TRANS-FACTORIAL Multi-Species (XSP2) HepG2 Assay for frog Estrogen Receptor (ER2) (AID 2283828)
# Procedure, shortened: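 Human liver HepG2, transient MRTU transfection (TRANS format, exogenous NR–Gal4). 24 h cpd exposure. Total RNA → RT → PCR → FAM label → HpaI cut → CE. Positive direction vs DMSO.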
# [19] = ATG_M_19_XSP2: Attagene TRANS-FACTORIAL Multi-Species (XSP2) HepG2 Assay for M32 Transcription Factor (Internal Marker) (AID 2283822)
# Procedure, shortened: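 Internal background marker in a multi-species nuclear receptor TRANS panel: transfected HepG2 cells exposed 24 h, with 3 nM 6-alpha-fluorotestosterone and 1.5 nM norgestrel present. Readout is RT-PCR of reporter transcripts resolved by capillary electrophoresis, gain-of-signal versus DMSO.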
compound,measurement,setting,value
COC(=O)N(OC)c1ccccc1COc1ccn(-c2ccc(Cl)cc2)n1,outcome,[1],inactive
same,outcome,[2],inactive
same,outcome,[3],inactive
same,outcome,[4],inactive
same,outcome,[5],inactive
same,outcome,[6],inactive
same,outcome,[7],inactive
same,outcome,[8],inactive
same,outcome,[9],inactive
same,outcome,[10],inactive
same,AC50,[11],2.64 µM (active)
same,AC50,[12],1.15 µM (active)
same,AC50,[13],1.43 µM (active)
same,AC50,[14],2.7 µM (active)
CC(C)(C)c1ccc(CSc2cnn(C(C)(C)C)c(=O)c2Cl)cc1,outcome,[1],inactive
same,outcome,[2],inactive
same,outcome,[3],inactive
same,outcome,[4],inactive
same,outcome,[5],inactive
same,outcome,[15],inactive
same,outcome,[6],inactive
same,outcome,[7],inactive
same,outcome,[16],inactive
same,outcome,[8],inactive
same,outcome,[9],inactive
same,outcome,[17],inactive
same,outcome,[10],inactive
same,outcome,[11],inactive
same,outcome,[18],inactive
same,AC50,[12],1.3 µM (active)
same,AC50,[13],2.2 µM (active)
same,AC50,[14],0.834 µM (active)
CCCC1COC(Cn2cncn2)(c2ccc(Cl)cc2Cl)O1 (centres undefined),outcome,[1],inactive
same,outcome,[2],inactive
same,AC50,[3],64.2 µM (active)
same,outcome,[5],inactive
same,outcome,[6],inactive
same,AC50,[8],167 µM (active)
same,AC50,[9],39.5 µM (active)
same,outcome,[10],inactive
same,AC50,[18],32.5 µM (active)
same,AC50,[12],67.2 µM (active)
same,AC50,[13],100 µM (active)
same,AC50,[14],3.79 µM (active)
CCCCC(CC)COC(=O)c1ccccc1C(=O)OCC(CC)CCCC (centres undefined),outcome,[1],inactive
same,outcome,[2],inactive
same,outcome,[8],inactive
same,AC50,[9],8.7 µM (active)
same,outcome,[11],inactive
same,AC50,[12],34.5 µM (active)
same,AC50,[13],9.14 µM (active)
same,AC50,[14],0.342 µM (active)
C=CC1(C)OC(=O)N(c2cc(Cl)cc(Cl)c2)C1=O (centres undefined),outcome,[2],inactive
same,outcome,[3],inactive
same,outcome,[4],inactive
same,outcome,[7],inactive
same,outcome,[8],inactive
same,AC50,[9],142 µM (active)
same,outcome,[10],inactive
same,AC50,[11],3.58 µM (active)
same,outcome,[18],inactive
same,AC50,[12],36.6 µM (active)
same,AC50,[13],29.5 µM (active)
same,AC50,[14],31.2 µM (active)
OC(c1ccc(Cl)cc1)(c1cncnc1)c1ccccc1Cl (centres undefined),outcome,[1],inactive
same,outcome,[2],inactive
same,AC50,[3],1.49 µM (active)
same,AC50,[4],25.4 µM (active)
same,outcome,[5],inactive
same,AC50,[6],25.9 µM (active)
same,AC50,[7],26.5 µM (active)
same,outcome,[8],inactive
same,AC50,[9],7.41 µM (active)
same,outcome,[10],inactive
same,AC50,[11],0.941 µM (active)
same,AC50,[18],6.28 µM (active)
same,AC50,[12],100 µM (active)
same,AC50,[13],100 µM (active)
same,AC50,[14],4.78 µM (active)
CON(C)C(=O)Nc1ccc(Cl)c(Cl)c1,outcome,[1],inactive
same,outcome,[5],inactive
same,outcome,[6],inactive
same,outcome,[7],inactive
same,outcome,[8],inactive
same,outcome,[19],inactive
same,outcome,[9],inactive
same,outcome,[11],inactive
same,AC50,[12],161 µM (active)
same,outcome,[13],inactive
same,AC50,[14],5.69 µM (active)
COP(=S)(OC)Oc1nc(Cl)c(Cl)cc1Cl,outcome,[2],inactive
same,AC50,[3],55.8 µM (active)
same,outcome,[4],inactive
same,AC50,[15],17.5 µM (active)
same,outcome,[7],inactive
same,AC50,[16],22.9 µM (active)
same,AC50,[8],43 µM (active)
same,AC50,[9],87.2 µM (active)
same,AC50,[17],29.7 µM (active)
same,AC50,[11],31.8 µM (active)
same,outcome,[18],inactive
same,AC50,[12],4.74 µM (active)
same,AC50,[13],6.11 µM (active)
same,outcome,[14],inactive
